We go through 14 compounds from PubChem BioAssay.

Experiment [1] in a line: inhibitors of TNFa-induced NFkB p65 translocation, primary screen, imaging, HUVEC, MLSMR starter and 10KST1 sets (AID 438;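 active = inhibition above 20% together with a positive visual image hit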;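 note: compound added about 3h40 before a 20 min TNFalpha stimulation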;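 for inhibition: signal is the nuclear over cytoplasmic p65 intensity ratio per well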). To be noted: HUVEC TNFa-induced p65 nuclear translocation; cell count: measured here: nuclei count (cytotoxicity indicator), at 2.08 µM; inhibition: at 2 µM, stronger effect = higher value, 0% TNFa-plus-vehicle, 100% no-TNFa wells.
Experiment [2] is described as follows: inhibitors of mutant huntingtin aggregation, primary screen, imaging, exon1htt(103Q)mCFP cells, high-content imaging (AID 483;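 active = visual image review flags a hit and inhibition of aggregation exceeds 20%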;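 note: compound exposure lasted 3 days before fixation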;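 for nuclei count: percent of the per-plate median nuclei count of sample wells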). To be noted: exon1htt(103Q)mCFP cell line, aggregate imaging, at 2 µM; inhibition of aggregation: stronger effect = higher value; nuclei count: measured here: cell count, toxicity.
The nature of experiment [3]: inhibitors of E-selectin induction by TNFa, primary screen, imaging, HUVEC, immunofluorescence, MLSMR starter and 10KST1 sets (AID 487;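 active = visually confirmed hit in the image check and inhibition above 20%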;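 for inhibition: signal is fraction of cell area covered by stained E-selectin grains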;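 for nuclei count: 100% = median nuclei count of all wells on the same plate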). To be noted: HUVEC TNFalpha-induced E-selectin immunofluorescence imaging, at 2 µM; inhibition: stronger effect = higher value; nuclei count: measured here: cell number, toxicity.
For experiment [4], the target named is Voltage-gated potassium channel subunit beta-2 (Rattus norvegicus) (UniProt P62483). The experiment can be described thus: KvBeta enzyme negative modulators, primary screen, biochemical, NADPH fluorescence (AID 622;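 active = fluorescence slope higher than the sample average by over 3 SD, cut at about -0.22 in these data, passing the limit was not always enough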;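 note: slope of raw intensity against log time taken from 70 to 1610 s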). To be noted: recombinant KvBeta, 4-cyanobenzaldehyde reduction, at 10 µM, stronger effect = higher value.
Chain of Voltage-gated potassium channel subunit beta-2 (Rattus norvegicus) (P62483 whole entry, looked up): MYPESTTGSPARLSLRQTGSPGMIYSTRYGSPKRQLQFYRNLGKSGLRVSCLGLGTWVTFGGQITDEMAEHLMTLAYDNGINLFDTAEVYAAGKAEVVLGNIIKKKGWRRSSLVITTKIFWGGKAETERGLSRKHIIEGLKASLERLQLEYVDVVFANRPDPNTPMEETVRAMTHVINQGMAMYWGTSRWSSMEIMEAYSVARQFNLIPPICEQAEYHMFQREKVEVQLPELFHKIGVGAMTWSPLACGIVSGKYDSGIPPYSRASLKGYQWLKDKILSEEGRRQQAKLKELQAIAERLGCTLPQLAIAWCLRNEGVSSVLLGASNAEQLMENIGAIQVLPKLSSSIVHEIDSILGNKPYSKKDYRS
Experiment [5] shares this target. The experiment can be described thus: KvBeta positive modulators, primary screen, biochemical, NADPH fluorescence (AID 623).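 Note: fluorescence intensity change per second fitted from 20 to 320 s.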 To be noted: Recombinant KvBeta, NADPH fluorescence decrease slope, 10 min; at 10 µM; stronger effect = lower value.
Experiment [6] addresses Alpha-2C adrenergic receptor (Homo sapiens) (UniProt P18825). The experiment can be described thus: modulators of alpha2C/GIRK thallium flux, primary screen, cell-based, HEK293 alpha2C/GIRK1/2 (AID 624;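 active = fluorescence slope after compound addition differing from the mean of all screened samples at 99.7% confidence, in either direction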;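 note: slope of fluorescence ratio to pre-addition baseline per second over 15 to 24 s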). The following applies: thallium flux BTC fluorescence, at 10 µM, actives lie on both sides.
A short description of experiment [7]: inhibitors of Sendai virus-induced IRF3 signaling, primary screen, TLR/RLR signaling modifier project, cell-based, Sendai virus stimulus, luciferase, 10K MLSCN set (AID 602276;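 active = inhibition at or above 50% at 10 µM; inactive = inhibition below 50%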;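 note: firefly luciferase from ISG56 promoter only with Renilla not read in this screen; 0% = Sendai virus plus DMSO and 100% = medium plus DMSO without virus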). The following applies: HEK293 RL24 IRF3 luciferase reporter, at 10 µM, stronger effect = higher value. For orientation: Reporter assays use an easily measured gene product as a stand-in for the process of interest.

Experiment [8] can be described thus: inhibitors of poly I:C-induced TLR3 signaling, primary screen, cell-based, poly I:C stimulus, luciferase, 10K MLSCN set (AID 602277;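 active = inhibition of the reporter signal at or above 50%; inactive = inhibition below 50%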). To be noted: HEK293-TLR3 RL24 IRF3 luciferase reporter, at 10 µM, stronger effect = higher value.

The source made the active and inactive calls.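 Rule for the calls, unless noted: active = NADPH fluorescence slope more negative than the mean of all samples by about 3 SD, 99.7% confidence; inactive = the rest.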

Chain of Alpha-2C adrenergic receptor (Homo sapiens) (P18825 whole entry, looked up): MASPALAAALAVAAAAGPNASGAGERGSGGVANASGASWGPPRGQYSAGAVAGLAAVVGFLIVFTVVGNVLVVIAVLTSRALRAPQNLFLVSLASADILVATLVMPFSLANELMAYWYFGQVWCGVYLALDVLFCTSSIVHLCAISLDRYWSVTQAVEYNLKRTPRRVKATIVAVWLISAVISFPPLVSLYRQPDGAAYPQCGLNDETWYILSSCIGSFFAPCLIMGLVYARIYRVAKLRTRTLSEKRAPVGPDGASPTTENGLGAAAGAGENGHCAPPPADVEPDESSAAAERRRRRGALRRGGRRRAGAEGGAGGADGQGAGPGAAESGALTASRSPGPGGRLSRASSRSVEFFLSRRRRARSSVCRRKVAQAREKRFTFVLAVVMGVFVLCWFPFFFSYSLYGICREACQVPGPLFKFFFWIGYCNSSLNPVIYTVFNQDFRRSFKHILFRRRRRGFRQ

For `COCCCNC(=O)CC1Oc2ccccc2NC1=O` (centres undefined), in experiment [1], the cell count worked out at 762. Besides, the inhibition in experiment [1] is 0% (inactive); in experiment [3], -48.7% (inactive); in experiment [7], 14.8% (inactive); in experiment [8], 33.9% (inactive). In addition, the inhibition of aggregation in experiment [2] is 13.4% (inactive). The nuclei count in experiment [2] worked out at 87.3%; in experiment [3], 112%. For the same compound, in experiment [4], the fluorescence slope was -0.54 (inactive). Besides, the NADPH fluorescence slope in experiment [5] is -5.2e-05 (inactive). For the same compound, the slope in experiment [6] is 0.00685 (inactive).
Consider `CCOC(=O)Nc1ccc2c(CN3C(=O)NC4(CCCC4)C3=O)cc(=O)oc2c1`, for which, in experiment [1], the cell count amounted to 744. The inhibition in experiment [1] was 3.5% (inactive); in experiment [3], -149% (inactive); in experiment [7], 0.299% (inactive); in experiment [8], -13.9% (inactive). The inhibition of aggregation in experiment [2] is -24.7% (inactive). Moreover, the values for the nuclei count in experiment [2] and in experiment [3] were 99.9% and 153%, respectively. In addition, the fluorescence slope in experiment [4] was -0.229 (inactive). Moreover, in experiment [5], the NADPH fluorescence slope is -2.4e-05 (inactive). For the same compound, in experiment [6], the slope was 0.00554 (inactive).
As for `CCCCn1nnnc1NCc1cccs1`, the cell count in experiment [1] worked out at 412. In addition, the inhibition in experiment [1] was 2.9% (inactive); in experiment [3], -66.2% (inactive); in experiment [7], 4.2% (inactive); in experiment [8], -0.68% (inactive). Also, the inhibition of aggregation in experiment [2] was 0.4% (inactive). The nuclei count is 105% in experiment [2] and 119% in experiment [3]. Besides, the fluorescence slope in experiment [4] is -0.52 (inactive). In experiment [5], the NADPH fluorescence slope was -1.2e-05 (inactive). Moreover, the slope in experiment [6] is 0.00631 (inactive).
In the case of `CN1CCN(c2nc3c(c(=O)[nH]c(=O)n3C)n2CCOc2ccccc2)CC1`, in experiment [1], the cell count amounted to 311. For the same compound, the inhibition is 6.2% (inactive) in experiment [1], -45.8% (inactive) in experiment [3], 3.18% (inactive) in experiment [7] and 27.3% (inactive) in experiment [8]. Moreover, the inhibition of aggregation in experiment [2] was 0.9% (inactive). For the same compound, the nuclei count was 108% in experiment [2] and 116% in experiment [3]. Moreover, in experiment [4], the fluorescence slope was -0.489 (inactive). Moreover, the NADPH fluorescence slope in experiment [5] was -4.3e-05 (inactive). Moreover, the slope in experiment [6] is 0.00596 (inactive).
Take `O=C1NC(c2ccco2)Nc2ccccc21` (centres undefined): the cell count in experiment [1] turned out to be 694. In addition, the inhibition in experiment [1] is -50% (inactive); in experiment [3] it was -84.8% (inactive); in experiment [7], -17.2% (inactive); in experiment [8], 99.3% (active). Moreover, the inhibition of aggregation in experiment [2] was -23.8% (inactive). Besides, the results for the nuclei count in experiment [2] and in experiment [3] were 102% and 107%, respectively. The fluorescence slope in experiment [4] is -0.344 (inactive). For the same compound, in experiment [5], the NADPH fluorescence slope is 1.4e-05 (inactive). The slope in experiment [6] was 0.00562 (inactive).
On to `CCOc1ccccc1N1CCN(C(=O)c2ccncc2)CC1`, for which, in experiment [1], the cell count came to 428. In addition, the inhibition in experiment [1] was -1.5% (inactive); in experiment [3], 11.7% (inactive); in experiment [7] it was -5.17% (inactive); in experiment [8], 15.5% (inactive). In experiment [2], the inhibition of aggregation is 12.2% (inactive). Besides, the nuclei count in experiment [2] worked out at 90.1%; in experiment [3] it was 105%. Besides, the fluorescence slope in experiment [4] was -0.421 (inactive). The NADPH fluorescence slope in experiment [5] was -0.000112 (inactive). Besides, the slope in experiment [6] is 0.00573 (inactive).
Regarding `CC1Cc2nc(SCC(N)=O)n(Cc3ccccc3)c(=O)c2S1` (centres undefined), the cell count in experiment [1] is 633. In addition, the inhibition was -14% (inactive) in experiment [1], -15.2% (inactive) in experiment [3], -2.11% (inactive) in experiment [7] and 36% (inactive) in experiment [8]. In experiment [2], the inhibition of aggregation was 1.8% (inactive). For the same compound, the nuclei count in experiment [2] was 90.7%; in experiment [3], 113%. For the same compound, the fluorescence slope in experiment [4] is -0.438 (inactive). For the same compound, in experiment [5], the NADPH fluorescence slope was 2.5e-05 (inactive). Moreover, the slope in experiment [6] was 0.00575 (inactive).
Turning to `CCN(CC)CCOC(=O)c1cccc(OC)c1`, the cell count in experiment [1] stood at 249. Besides, the inhibition in experiment [1] is 4.3% (inactive); in experiment [3], 16.1% (inactive); in experiment [7], 6.23% (inactive); in experiment [8] it was 14.4% (inactive). The inhibition of aggregation in experiment [2] is -8.4% (inactive). Further, the nuclei count in experiment [2] is 114%; in experiment [3] it was 98.7%. The fluorescence slope in experiment [4] was -0.638 (inactive). Besides, the NADPH fluorescence slope in experiment [5] is -2.4e-05 (inactive). Also, the slope in experiment [6] is 0.00412 (inactive).
Turning to `Cc1cc2c(c(=O)n1C)C(Cc1ccccc1)C(C#N)=C(N)O2` (centres undefined), the cell count in experiment [1] stood at 620. The inhibition in experiment [1] is -20.7% (inactive); in experiment [3] it was -61.8% (inactive); in experiment [7], 9.72% (inactive); in experiment [8], 14.5% (inactive). Further, in experiment [2], the inhibition of aggregation was 24.9% (inactive). Besides, the nuclei count came out at 99.1% in experiment [2] and 117% in experiment [3]. In addition, the fluorescence slope in experiment [4] was -0.322 (inactive). Moreover, the NADPH fluorescence slope in experiment [5] is -3.8e-05 (inactive). The slope in experiment [6] was 0.00445 (inactive).
On to `COC(=O)Cn1c(CN2CCOCC2)nc2c1c(=O)n(C)c(=O)n2C`, for which the cell count in experiment [1] came out at 666. In addition, the inhibition in experiment [1] was -18.4% (inactive); in experiment [3] it was -0.7% (inactive); in experiment [7], 6.17% (inactive); in experiment [8], 32.9% (inactive). Moreover, the inhibition of aggregation in experiment [2] was 6.2% (inactive). The results for the nuclei count in experiment [2] and in experiment [3] were 95.4% and 114%, respectively. Moreover, the fluorescence slope in experiment [4] was -0.418 (inactive). In experiment [5], the NADPH fluorescence slope was -5.7e-05 (inactive). Further, in experiment [6], the slope is 0.00632 (inactive).
On to `Cc1cccc(-n2c(SCc3cc(=O)n4ccsc4n3)nc3ccccc32)c1`, for which, in experiment [1], the cell count is 439. The inhibition is 5.1% (inactive) in experiment [1], -73.8% (inactive) in experiment [3], -11% (inactive) in experiment [7] and -9.49% (inactive) in experiment [8]. For the same compound, the inhibition of aggregation in experiment [2] is -3.6% (inactive). Moreover, the nuclei count in experiment [2] came out at 97.1%; in experiment [3] it was 112%. In addition, the fluorescence slope in experiment [4] was -0.525 (inactive). Further, the NADPH fluorescence slope in experiment [5] was 1.8e-05 (inactive). The slope in experiment [6] is 0.00495 (inactive).
For the compound `CCOc1ccc2oc(-c3ccccc3)c(C(=O)N3CCN(CCO)CC3)c2c1`, the cell count in experiment [1] is 649. Further, the inhibition in experiment [1] was -14.6% (inactive); in experiment [3] it was -37.2% (inactive); in experiment [7], 15.9% (inactive); in experiment [8], 34% (inactive). Further, the inhibition of aggregation in experiment [2] is 2.8% (inactive). Moreover, the nuclei count amounted to 89.6% in experiment [2] and 112% in experiment [3]. Moreover, the fluorescence slope in experiment [4] was -0.584 (inactive). In addition, in experiment [5], the NADPH fluorescence slope was 1.9e-05 (inactive). The slope in experiment [6] was 0.00775 (inactive).
For `O=C(COc1ccccc1)Nc1ccccc1N1CCN(c2ccccc2)CC1`, the cell count in experiment [1] came to 672. Further, the inhibition in experiment [1] was 10.8% (inactive); in experiment [3] it was -71.5% (inactive); in experiment [7] it was 16.7% (inactive); in experiment [8], 3.18% (inactive). The inhibition of aggregation in experiment [2] is -7.4% (inactive). Also, the nuclei count is 84.2% in experiment [2] and 110% in experiment [3]. Further, the fluorescence slope in experiment [4] is -0.609 (inactive). For the same compound, the NADPH fluorescence slope in experiment [5] is -3.5e-05 (inactive). Besides, the slope in experiment [6] is 0.00412 (inactive).
With `COc1ccc(CCNC(=O)c2cnn3ccccc23)c(OC)c1OC`, the cell count in experiment [1] stood at 779. Besides, the inhibition in experiment [1] was -4.5% (inactive); in experiment [3], -59.3% (inactive); in experiment [7], 1.42% (inactive); in experiment [8], -10.8% (inactive). Also, the inhibition of aggregation in experiment [2] is -37.7% (inactive). Besides, the nuclei count in experiment [2] is 108%; in experiment [3] it was 115%. Moreover, the fluorescence slope in experiment [4] was -0.558 (inactive). Also, the NADPH fluorescence slope in experiment [5] was -4.4e-06 (inactive). For the same compound, the slope in experiment [6] was 0.00687 (inactive).

By inhibition is commonly meant the relative decrease from the control value, in per cent.
